# From ChEMBL document CHEMBL2218924, “A broad activity screen in support of a chemogenomic map for kinase signalling research and drug discovery” (Biochem J, 2013)
# Key:
# [1] = molecular target: Death-associated protein kinase 1 (Homo sapiens) (UniProt P53355); conditions: at 10 µM
# [2] = molecular target: Death-associated protein kinase 2 (Homo sapiens) (UniProt Q9UIK4); conditions: at 1 µM
# [3] = molecular target: Death-associated protein kinase 2 (Homo sapiens) (UniProt Q9UIK4); conditions: at 10 µM
# [4] = molecular target: T1, Serine/threonine-protein kinase DCLK2 (Homo sapiens) (UniProt Q8N568); conditions: at 1 µM
# T1 sequence (whole entry): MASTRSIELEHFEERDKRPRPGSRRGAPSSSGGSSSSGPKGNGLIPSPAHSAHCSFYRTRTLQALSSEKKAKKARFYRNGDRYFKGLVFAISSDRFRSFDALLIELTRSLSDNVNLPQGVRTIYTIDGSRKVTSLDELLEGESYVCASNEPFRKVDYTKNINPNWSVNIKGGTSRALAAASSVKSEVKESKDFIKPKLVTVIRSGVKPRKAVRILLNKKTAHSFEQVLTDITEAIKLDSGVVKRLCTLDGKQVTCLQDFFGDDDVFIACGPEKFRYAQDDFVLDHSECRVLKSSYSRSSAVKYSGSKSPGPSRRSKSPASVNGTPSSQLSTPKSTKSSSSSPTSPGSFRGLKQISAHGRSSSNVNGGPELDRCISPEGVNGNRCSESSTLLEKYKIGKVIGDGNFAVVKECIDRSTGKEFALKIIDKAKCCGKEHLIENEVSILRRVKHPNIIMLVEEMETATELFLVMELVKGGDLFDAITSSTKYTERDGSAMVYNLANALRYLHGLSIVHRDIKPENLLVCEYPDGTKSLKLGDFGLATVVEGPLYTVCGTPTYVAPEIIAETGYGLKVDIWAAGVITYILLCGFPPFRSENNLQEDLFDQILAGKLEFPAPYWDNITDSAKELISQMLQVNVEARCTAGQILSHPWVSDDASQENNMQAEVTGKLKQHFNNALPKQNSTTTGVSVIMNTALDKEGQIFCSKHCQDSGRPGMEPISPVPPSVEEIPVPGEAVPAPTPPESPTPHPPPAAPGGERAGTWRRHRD
# [5] = molecular target: T1, Serine/threonine-protein kinase DCLK2 (Homo sapiens); conditions: at 10 µM
# [6] = molecular target: T2, Discoidin domain-containing receptor 2 (Homo sapiens) (UniProt Q16832); conditions: at 1 µM
# T2 sequence (whole entry): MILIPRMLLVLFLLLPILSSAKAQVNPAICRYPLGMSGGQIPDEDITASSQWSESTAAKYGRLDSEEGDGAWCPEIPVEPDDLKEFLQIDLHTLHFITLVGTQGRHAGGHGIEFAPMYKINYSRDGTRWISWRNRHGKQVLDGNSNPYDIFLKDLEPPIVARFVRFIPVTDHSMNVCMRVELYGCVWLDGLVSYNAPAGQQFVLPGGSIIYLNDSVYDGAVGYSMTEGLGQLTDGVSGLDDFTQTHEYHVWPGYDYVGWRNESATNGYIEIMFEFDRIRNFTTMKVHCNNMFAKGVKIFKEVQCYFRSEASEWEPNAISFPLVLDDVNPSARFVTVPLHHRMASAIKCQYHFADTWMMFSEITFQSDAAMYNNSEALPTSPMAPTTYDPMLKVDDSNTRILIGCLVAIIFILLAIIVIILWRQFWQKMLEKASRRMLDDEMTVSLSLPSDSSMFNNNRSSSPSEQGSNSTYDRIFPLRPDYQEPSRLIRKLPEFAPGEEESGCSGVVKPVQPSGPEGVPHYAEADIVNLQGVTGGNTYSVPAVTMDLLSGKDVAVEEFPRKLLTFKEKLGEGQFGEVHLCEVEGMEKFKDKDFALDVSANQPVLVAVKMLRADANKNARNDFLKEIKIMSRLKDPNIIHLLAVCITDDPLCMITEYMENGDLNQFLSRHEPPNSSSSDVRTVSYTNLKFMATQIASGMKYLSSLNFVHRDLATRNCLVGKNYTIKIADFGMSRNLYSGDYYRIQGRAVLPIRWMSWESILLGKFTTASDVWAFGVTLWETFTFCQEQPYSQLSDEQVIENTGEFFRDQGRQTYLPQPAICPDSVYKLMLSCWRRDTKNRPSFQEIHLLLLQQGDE
# [7] = molecular target: T2, Discoidin domain-containing receptor 2 (Homo sapiens); conditions: at 10 µM
# [8] = molecular target: T3, Myotonin-protein kinase (Homo sapiens) (UniProt Q09013); conditions: at 1 µM
# T3 sequence (whole entry): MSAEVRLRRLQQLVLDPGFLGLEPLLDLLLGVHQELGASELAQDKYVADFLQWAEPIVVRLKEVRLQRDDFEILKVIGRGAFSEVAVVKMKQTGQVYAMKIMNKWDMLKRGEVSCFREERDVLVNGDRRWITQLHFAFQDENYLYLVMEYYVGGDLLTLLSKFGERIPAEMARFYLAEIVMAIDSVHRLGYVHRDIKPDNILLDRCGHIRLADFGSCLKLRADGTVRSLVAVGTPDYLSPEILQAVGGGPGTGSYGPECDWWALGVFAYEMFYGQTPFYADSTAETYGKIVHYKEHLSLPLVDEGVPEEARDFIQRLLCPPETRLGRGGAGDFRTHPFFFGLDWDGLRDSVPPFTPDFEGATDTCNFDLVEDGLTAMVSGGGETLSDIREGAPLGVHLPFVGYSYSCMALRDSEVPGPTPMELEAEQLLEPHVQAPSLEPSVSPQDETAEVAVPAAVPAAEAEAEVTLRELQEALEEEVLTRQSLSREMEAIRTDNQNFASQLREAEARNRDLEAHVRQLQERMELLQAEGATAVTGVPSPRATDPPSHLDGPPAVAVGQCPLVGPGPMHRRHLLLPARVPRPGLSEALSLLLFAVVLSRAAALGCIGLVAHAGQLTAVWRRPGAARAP
# [9] = molecular target: T4, Dual specificity tyrosine-phosphorylation-regulated kinase 2 (Homo sapiens) (UniProt Q92630); conditions: at 1 µM
# T4 sequence (whole entry): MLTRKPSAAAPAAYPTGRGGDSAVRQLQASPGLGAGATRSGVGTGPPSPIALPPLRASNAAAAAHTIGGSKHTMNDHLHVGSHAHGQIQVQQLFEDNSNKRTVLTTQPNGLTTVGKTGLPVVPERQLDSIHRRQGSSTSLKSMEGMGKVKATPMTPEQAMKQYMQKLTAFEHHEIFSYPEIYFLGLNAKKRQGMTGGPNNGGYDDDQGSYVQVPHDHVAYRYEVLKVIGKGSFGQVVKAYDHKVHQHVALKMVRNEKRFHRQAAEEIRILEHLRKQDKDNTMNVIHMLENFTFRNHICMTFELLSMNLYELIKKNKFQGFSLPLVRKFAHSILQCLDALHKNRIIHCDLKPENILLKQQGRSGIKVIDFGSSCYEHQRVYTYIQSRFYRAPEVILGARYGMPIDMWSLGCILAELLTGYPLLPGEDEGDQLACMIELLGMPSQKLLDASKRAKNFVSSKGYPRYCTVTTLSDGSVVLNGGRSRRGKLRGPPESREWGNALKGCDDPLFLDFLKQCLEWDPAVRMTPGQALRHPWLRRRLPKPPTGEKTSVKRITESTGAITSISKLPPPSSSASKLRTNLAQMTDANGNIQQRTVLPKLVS
# [10] = molecular target: T4, Dual specificity tyrosine-phosphorylation-regulated kinase 2 (Homo sapiens); conditions: at 10 µM
# [11] = molecular target: T5, Ephrin type-A receptor 1 (Homo sapiens) (UniProt P21709); conditions: at 1 µM
# T5 sequence (whole entry): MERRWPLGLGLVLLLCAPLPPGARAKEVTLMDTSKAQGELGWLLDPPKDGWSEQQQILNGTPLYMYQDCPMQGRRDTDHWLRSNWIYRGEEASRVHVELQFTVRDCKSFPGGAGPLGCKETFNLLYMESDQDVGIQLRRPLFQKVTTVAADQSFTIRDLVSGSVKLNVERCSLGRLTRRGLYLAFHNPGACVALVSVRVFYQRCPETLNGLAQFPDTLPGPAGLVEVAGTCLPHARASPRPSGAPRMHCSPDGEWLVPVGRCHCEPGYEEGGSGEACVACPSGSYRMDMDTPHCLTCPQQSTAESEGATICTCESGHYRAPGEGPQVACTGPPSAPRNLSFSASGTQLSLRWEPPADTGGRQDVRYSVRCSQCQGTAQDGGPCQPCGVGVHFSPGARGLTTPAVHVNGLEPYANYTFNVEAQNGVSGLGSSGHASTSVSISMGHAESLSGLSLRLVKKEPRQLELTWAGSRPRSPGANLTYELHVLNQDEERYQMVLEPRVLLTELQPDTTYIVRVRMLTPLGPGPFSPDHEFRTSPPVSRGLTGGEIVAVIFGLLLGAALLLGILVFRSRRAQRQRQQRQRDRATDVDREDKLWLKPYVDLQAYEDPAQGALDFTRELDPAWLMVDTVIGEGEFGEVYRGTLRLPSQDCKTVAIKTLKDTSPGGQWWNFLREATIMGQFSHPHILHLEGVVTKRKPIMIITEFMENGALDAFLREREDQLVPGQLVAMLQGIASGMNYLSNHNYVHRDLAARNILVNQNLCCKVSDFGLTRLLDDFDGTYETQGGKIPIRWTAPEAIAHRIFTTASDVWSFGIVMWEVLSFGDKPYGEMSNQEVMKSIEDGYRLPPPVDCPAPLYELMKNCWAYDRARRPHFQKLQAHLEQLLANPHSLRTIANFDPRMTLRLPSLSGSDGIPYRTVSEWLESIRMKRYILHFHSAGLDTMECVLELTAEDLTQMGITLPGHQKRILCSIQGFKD
# [12] = molecular target: T5, Ephrin type-A receptor 1 (Homo sapiens); conditions: at 10 µM
# [13] = molecular target: T3, Myotonin-protein kinase (Homo sapiens); conditions: at 10 µM
# [14] = molecular target: Ephrin type-A receptor 2 (Homo sapiens) (UniProt P29317); conditions: at 1 µM
# [15] = molecular target: Ephrin type-A receptor 2 (Homo sapiens) (UniProt P29317); conditions: at 10 µM
# [16] = molecular target: T6, Ephrin type-A receptor 3 (Homo sapiens) (UniProt P29320); conditions: at 1 µM
# T6 sequence (whole entry): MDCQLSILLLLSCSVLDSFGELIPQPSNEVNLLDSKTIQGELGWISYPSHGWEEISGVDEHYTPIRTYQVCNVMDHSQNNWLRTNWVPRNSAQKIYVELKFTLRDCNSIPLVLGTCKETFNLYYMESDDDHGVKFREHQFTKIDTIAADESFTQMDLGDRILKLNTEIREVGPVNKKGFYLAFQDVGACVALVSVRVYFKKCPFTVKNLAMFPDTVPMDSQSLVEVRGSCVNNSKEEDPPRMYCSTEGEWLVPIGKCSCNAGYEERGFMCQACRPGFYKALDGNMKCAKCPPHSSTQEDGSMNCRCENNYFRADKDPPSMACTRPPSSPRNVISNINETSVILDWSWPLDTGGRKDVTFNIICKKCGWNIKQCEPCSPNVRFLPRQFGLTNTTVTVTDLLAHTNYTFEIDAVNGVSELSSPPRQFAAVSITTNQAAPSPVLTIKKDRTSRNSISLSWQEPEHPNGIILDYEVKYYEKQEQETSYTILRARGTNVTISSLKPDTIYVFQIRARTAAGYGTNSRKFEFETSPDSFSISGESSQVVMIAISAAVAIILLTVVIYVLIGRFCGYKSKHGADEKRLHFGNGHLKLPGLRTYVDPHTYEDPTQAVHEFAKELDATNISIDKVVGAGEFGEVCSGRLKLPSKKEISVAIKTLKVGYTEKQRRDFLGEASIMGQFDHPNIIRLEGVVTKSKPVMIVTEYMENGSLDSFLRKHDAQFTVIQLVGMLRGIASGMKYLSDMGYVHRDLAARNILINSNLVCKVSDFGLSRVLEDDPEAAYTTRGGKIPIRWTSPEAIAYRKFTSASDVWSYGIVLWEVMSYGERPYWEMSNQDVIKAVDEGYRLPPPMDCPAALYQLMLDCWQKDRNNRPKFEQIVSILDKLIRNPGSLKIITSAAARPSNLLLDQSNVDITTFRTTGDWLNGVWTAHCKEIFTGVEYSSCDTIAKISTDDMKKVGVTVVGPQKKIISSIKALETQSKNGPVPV
# [17] = molecular target: T7, Serine/threonine-protein kinase 17A (Homo sapiens) (UniProt Q9UEE5); conditions: at 1 µM
# T7 sequence (whole entry): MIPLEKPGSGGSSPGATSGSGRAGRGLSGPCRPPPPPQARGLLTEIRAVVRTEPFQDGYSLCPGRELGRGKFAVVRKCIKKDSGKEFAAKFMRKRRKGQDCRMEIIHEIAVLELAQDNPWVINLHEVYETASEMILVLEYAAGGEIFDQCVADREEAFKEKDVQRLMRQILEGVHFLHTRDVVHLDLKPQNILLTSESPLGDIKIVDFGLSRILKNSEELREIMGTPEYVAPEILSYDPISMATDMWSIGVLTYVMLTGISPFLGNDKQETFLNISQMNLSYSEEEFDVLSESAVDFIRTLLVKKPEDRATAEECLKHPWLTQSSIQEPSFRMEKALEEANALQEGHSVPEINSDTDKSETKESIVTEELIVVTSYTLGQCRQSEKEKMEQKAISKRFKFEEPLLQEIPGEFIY
# [18] = molecular target: T7, Serine/threonine-protein kinase 17A (Homo sapiens); conditions: at 10 µM
# Chain of Death-associated protein kinase 1 (Homo sapiens) (P53355 whole entry, looked up): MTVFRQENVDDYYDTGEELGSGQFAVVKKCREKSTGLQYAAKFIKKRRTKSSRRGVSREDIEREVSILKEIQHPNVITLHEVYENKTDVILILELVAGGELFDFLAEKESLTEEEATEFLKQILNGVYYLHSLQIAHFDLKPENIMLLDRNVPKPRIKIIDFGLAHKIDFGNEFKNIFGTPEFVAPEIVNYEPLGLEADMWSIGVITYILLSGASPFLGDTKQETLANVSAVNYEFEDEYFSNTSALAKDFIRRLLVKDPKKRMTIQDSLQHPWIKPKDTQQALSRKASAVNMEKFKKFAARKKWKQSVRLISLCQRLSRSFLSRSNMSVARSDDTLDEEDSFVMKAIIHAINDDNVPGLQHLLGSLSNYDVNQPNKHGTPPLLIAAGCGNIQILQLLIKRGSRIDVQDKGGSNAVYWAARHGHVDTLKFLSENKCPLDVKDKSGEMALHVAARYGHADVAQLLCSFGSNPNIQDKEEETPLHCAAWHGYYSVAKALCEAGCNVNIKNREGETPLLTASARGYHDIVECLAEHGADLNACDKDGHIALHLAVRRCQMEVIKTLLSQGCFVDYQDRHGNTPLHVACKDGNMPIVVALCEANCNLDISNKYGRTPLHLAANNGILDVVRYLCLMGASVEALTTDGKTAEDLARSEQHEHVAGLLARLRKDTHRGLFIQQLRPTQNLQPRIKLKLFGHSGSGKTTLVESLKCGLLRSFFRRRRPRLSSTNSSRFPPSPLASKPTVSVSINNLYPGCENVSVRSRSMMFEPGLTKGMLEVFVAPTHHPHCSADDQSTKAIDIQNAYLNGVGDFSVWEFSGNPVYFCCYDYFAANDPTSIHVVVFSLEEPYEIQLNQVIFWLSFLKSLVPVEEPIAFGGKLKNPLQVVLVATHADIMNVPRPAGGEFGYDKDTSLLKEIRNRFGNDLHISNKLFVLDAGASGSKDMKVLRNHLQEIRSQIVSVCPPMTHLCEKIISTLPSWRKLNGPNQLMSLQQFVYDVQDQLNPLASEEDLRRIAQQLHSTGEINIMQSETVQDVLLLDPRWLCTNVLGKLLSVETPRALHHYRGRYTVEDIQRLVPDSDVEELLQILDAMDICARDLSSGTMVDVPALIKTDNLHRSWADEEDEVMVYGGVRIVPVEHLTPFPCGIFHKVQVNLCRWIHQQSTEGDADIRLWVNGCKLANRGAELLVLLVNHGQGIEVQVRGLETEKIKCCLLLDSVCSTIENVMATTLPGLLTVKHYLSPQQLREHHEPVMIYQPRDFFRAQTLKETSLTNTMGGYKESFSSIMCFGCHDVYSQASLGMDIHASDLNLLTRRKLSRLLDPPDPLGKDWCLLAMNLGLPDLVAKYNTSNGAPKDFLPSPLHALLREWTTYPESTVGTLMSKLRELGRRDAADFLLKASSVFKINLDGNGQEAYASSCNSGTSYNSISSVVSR
# Chain of Death-associated protein kinase 2 (Homo sapiens) (Q9UIK4 whole entry, looked up): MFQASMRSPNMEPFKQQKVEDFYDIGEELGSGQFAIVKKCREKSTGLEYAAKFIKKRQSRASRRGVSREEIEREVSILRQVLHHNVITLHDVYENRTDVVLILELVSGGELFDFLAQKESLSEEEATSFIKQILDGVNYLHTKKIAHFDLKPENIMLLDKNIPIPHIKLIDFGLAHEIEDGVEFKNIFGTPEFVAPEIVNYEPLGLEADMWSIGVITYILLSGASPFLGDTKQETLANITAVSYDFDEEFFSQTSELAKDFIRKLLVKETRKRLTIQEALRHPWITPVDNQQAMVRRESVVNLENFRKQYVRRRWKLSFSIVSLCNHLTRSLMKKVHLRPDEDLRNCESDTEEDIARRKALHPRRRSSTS
# Chain of Ephrin type-A receptor 2 (Homo sapiens) (P29317 whole entry): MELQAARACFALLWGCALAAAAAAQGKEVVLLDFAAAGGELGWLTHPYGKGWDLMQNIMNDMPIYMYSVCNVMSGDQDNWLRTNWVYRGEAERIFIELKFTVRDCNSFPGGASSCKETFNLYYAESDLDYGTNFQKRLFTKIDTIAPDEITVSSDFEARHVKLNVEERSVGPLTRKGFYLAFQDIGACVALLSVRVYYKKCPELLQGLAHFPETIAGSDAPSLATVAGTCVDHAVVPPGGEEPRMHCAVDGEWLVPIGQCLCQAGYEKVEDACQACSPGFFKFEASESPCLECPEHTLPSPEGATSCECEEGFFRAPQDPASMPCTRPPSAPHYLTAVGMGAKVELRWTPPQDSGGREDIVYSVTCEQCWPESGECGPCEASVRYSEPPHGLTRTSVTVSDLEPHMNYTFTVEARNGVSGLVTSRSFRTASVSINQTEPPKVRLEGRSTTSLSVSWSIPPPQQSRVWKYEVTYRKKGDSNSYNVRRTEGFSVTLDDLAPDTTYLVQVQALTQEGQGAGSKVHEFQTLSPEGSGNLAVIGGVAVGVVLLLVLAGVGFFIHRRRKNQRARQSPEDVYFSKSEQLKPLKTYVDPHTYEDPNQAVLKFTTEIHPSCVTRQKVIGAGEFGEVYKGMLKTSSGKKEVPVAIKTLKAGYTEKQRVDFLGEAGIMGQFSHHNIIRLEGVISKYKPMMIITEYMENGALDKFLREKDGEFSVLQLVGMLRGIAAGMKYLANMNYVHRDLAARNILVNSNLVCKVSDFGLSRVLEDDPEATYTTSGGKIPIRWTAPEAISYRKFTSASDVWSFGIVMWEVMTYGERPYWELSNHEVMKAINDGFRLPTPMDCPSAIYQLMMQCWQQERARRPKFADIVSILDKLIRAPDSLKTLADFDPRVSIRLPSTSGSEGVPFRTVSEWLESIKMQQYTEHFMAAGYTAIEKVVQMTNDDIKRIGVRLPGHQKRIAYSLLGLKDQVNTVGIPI
Structure (SMILES),residual activity [1],residual activity [2],residual activity [3],residual activity [4],residual activity [5],residual activity [6],residual activity [7],residual activity [8],residual activity [9],residual activity [10],residual activity [11],residual activity [12],residual activity [13],residual activity [14],residual activity [15],residual activity [16],residual activity [17],residual activity [18]
O=C(NC(NC(=S)Nc1ccc(F)c([N+](=O)[O-])c1)C(Cl)(Cl)Cl)C(c1ccccc1)c1ccccc1 (stereo not given),71%,95%,78%,136%,86%,102%,90%,71%,98%,100%,104%,92%,–,–,–,–,–,–
Cn1sc(=O)n(Cc2ccccc2)c1=O,80%,97%,99%,100%,90%,78%,90%,–,96%,82%,96%,93%,81%,93%,92%,87%,–,–
O=C(O)/C=C/c1cc(Br)c(Br)c(Br)c1Br,62%,91%,39%,98%,68%,93%,95%,93%,92%,38%,104%,91%,76%,–,–,101%,79%,39%
CC(C)c1nn(-c2c(Cl)cccc2Cl)c2nc(Cc3ccc(OCCO)cc3)[nH]c(=O)c12,91%,92%,97%,73%,74%,98%,94%,–,96%,106%,105%,73%,87%,96%,103%,94%,96%,–
O=C1NC(=O)c2c1c1c3ccccc3[nH]c1n1cncc21,41%,9%,-1%,96%,85%,85%,91%,–,68%,57%,74%,50%,–,87%,86%,91%,10%,6%
